Compound activity as filed in PubChem.
SARS 3CLpro inh: SARS-CoV 3CLpro protease inhibition; P0C6X7; recombinant SARS-CoV 3CLpro, quenched FRET peptide cleavage; inhibition, % at 6 µM; 290,000 compounds, 0.14% hits; AID 1706; in the data active = inhibition above about 12%
VHR inh abs: blocks human VHR1 dual specificity phosphatase. recombinant VHR phosphatase, pNPP absorbance. 290,000 compounds, 0.52% hits. inhibition, % at 13.3 µM. P51452; in the data active = inhibition above about 50%
Target sequence (P51452 whole entry, looked up): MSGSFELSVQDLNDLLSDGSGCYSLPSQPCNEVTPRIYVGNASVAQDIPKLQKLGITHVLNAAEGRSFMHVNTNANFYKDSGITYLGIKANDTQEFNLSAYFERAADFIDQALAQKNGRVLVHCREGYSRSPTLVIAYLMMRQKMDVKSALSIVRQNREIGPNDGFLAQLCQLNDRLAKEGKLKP
SSB-PriA inh: inhibitors of Klebsiella pneumoniae PriA binding to SSB C-terminal tail; AlphaScreen SSBct-PriA binding, biotinylated peptide; inhibition, % at 33 µM; 430,000 compounds, 0.6% hits; in the data active = inhibition mostly above about 37%, no sharp cut-off; inactive = mostly below about 20%
Mtb hypoxia rep: reduces hypoxia-regulated biosensor signal in M. tuberculosis. M. tuberculosis hypoxia-regulated fluorescent reporter, fluorescence. fluorescence inhibition, % (no concentration beside the values). 300,000 compounds, 0.1% hits; in the data active = fluorescence inhibition mostly above about 23%, no sharp cut-off; inactive = mostly below about 17%
CCHFV vOTU inh: CCHFV vOTU protease inhibition; Pep-AMC fluorescence; inhibition, % at 11.5 µM; 370,000 compounds, 0.55% hits; in the data active = inhibition above about 30%
A number is an active result; . = inactive; / = not tested or not shown. This is a sample that favours compounds with a hit; in the whole collection about 1.3% have one here.

SMILES | SARS 3CLpro inh | VHR inh abs | SSB-PriA inh | Mtb hypoxia rep | CCHFV vOTU inh
O=C(c1cncc(Br)c1)N1CCN(S(=O)(=O)c2ccccc2)CC1 | . | . | . | . | .
COC(=O)c1ccc(=O)[nH]n1 | / | / | . | / | /
O=C(Cn1cnc2ccccc21)N1CCN(C(=O)C2CC2c2ccccc2)CC1 (stereo not given) | / | / | . | / | /
O=C(O)c1ccc(=O)[nH]n1 | / | / | 41 | / | /
CCN(CC)CCCN1C(=O)C(=O)C(=C(O)c2ccc(OC)cc2)C1c1ccco1 (stereo not given) | / | / | . | / | /
O=C(Nc1nc(-c2ccco2)cs1)c1ccccc1 | . | . | . | / | .
Clc1cc2cccnc2c2ncccc12 | / | / | 99 | . | .
COc1ccc(NC(=O)Cn2c(C)cc(C)c(S(=O)(=O)c3ccc(Br)cc3)c2=O)cc1Cl | / | / | . | / | /
CC1(C)NC(=O)N(CC(=O)Nc2nc(-c3ccccn3)cs2)C1=O | / | / | 106 | / | /
N#Cc1ccc(OC2CCN(C(=O)NCc3ccc(Cl)cc3)CC2)nc1 | / | / | . | / | /
Cc1ccc(Nc2nc(N3CCOCC3)nc(N3CCOCC3)n2)cc1 | . | 51 | . | . | .
O=C1CC(c2ccccc2F)C(=O)N1 (stereo not given) | / | / | 42.0 | / | /
CC1(C)Cc2c(sc(NC(=O)c3cccs3)c2-c2nc3ccccc3s2)C(C)(C)N1 | / | / | . | / | /
CC(C)[C@H](NC(=O)Cc1ccccc1)C(=O)OCc1cc(=O)n2c(n1)sc1ccccc12 | . | 54 | . | . | .
Cc1nc(N2CCN(C)CC2)c2c(C)c(C(=O)Nc3ccc(F)cc3)sc2n1 | . | 55 | . | . | .
Cc1nc(C)c(C(=O)Nc2nc(-c3ccccn3)cs2)s1 | / | / | 157 | / | /
CC(C)(C)N1C(=O)Cc2c1nc(N)c1c(N)nc(N3CCCCC3CO)c(C#N)c21 (stereo not given) | . | 58 | . | . | /
NC(=O)c1ccnc2c(O)cccc12 | / | / | 41 | . | .
CCOC(=O)N1CCN(C(=O)CCN2C(=O)c3cccc4cccc(c34)C2=O)CC1 | / | / | . | / | /
CC(C)(C)c1ccc(C(=O)N2CCCCCC2)cc1 | / | / | . | / | /
COc1ccc(CCNC(=O)Cn2ncn3nc(-c4ccccc4)cc3c2=O)cc1OC | / | / | . | / | /
O=C(NCCc1ccc(Cl)cc1)c1ccc(CNc2c(N3CCOCC3)c(=O)c2=O)cc1 | . | . | . | 42 | .
COC(=O)Cc1ccc(NC(=S)N2CCN(c3cccc(O)c3)CC2)cc1 | . | 55.4 | . | / | .
COc1ccc(Nc2cc(C)nc3c(C)ccc([N+](=O)[O-])c23)cc1 | / | / | 112 | / | /
Cc1ccc(N=Nc2c(C)nn(-c3ccccc3)c2N)cc1[N+](=O)[O-] | / | / | 68.0 | / | /
SMILES | SARS 3CLpro inh | VHR inh abs | SSB-PriA inh | Mtb hypoxia rep | CCHFV vOTU inh
O=C1C(=O)N(CCCN2CCOCC2)C(c2ccc([N+](=O)[O-])cc2)C1=C(O)c1ccc2c(c1)OCO2 (stereo not given) | / | / | . | / | /
O=C(Nc1nc(-c2ccccc2)cs1)c1ccccc1[N+](=O)[O-] | / | / | 84 | / | /
O=C(CNc1ccc(Br)cc1)c1ccccc1 | . | . | . | . | .
O=S(=O)(c1ccc(F)cc1F)N1CCC(c2nnc(-c3ccco3)o2)CC1 | / | / | . | / | /
CC(=NNC(=O)c1ccc(OC2CCCC2)cc1)c1ccc(O)cc1 | / | / | . | / | /
CC(=NNc1nc2ccccc2o1)c1cc2ccccc2cn1 | / | / | 41 | / | .
CCCn1c(C(CO)Nc2nc(C)cs2)nc2ccccc21 (stereo not given) | . | 59 | . | . | .
Cc1c(NS(=O)(=O)c2cc(C(=O)N3CCCC(C)C3)ccc2Cl)c(=O)n(-c2ccccc2)n1C (stereo not given) | / | / | . | . | .
CCOC(=O)C1CCN(c2c(Nc3ccc4c(c3)OCCO4)c(=O)c2=O)CC1 | . | . | . | . | .
Cc1oc(-c2ccc(OC(C)C)cc2)nc1Cn1ncn2nc(-c3ccccc3)cc2c1=O | / | / | . | / | /
CSc1nnc(NC(=O)Nc2ccc(C)cc2)s1 | / | / | . | / | /
Cc1nc2ccccn2c1C(=O)N1CC(Oc2nc3ccccc3s2)C1 | / | / | . | / | /
CC(=O)Nc1cc2c3c(c1)CCN3C(=O)CC2 | . | 56 | . | . | .
O=C(Nc1nc(-c2ccccn2)cs1)c1ccccc1-n1cnnn1 | . | . | 81 | . | .
CCc1nn(CCCC(=O)N2CCC(C)CC2)c(=O)c2cc3occc3n12 | . | . | . | . | .
CCCC=NNc1nnc(Cc2ccccc2)c(=O)[nH]1 | / | / | . | . | /
Cc1ccc(Cl)cc1NC(=O)CNC(=O)N1CC(=O)Nc2ccccc21 | . | 57 | . | . | .
CCN(c1ccccc1)S(=O)(=O)c1ccc(C(=O)N(CCCN(C)C)c2nc3cc4c(cc3s2)OCO4)cc1 | . | . | . | . | .
